PubChem BioAssay AID2685 (National Center for Advancing Translational Sciences (NCATS), 2010)
Screen size: about 320,000 compounds; about 2,100 (0.66%) were called active. Inconclusive results (about 53%) are left out. The sample holds actives, similar compounds and a random draw of the others, so the mix is not that of the screen. Calls follow the shape of the dose curve; as a rule, active = well fitted inhibition curve with a large enough effect in the signal ratio, with a control signal flat (not every such curve was filed as active); inconclusive = small, poorly fitted or top-dose-only effect, or effect the other way, or a change in a side signal; inactive = flat fitted curve, though single readings scatter; the % refers to the signal ratio.

test: qHTS Assay for Lipid Storage Modulators in Drosophila S3 Cells; conditions: BODIPY lipid droplet fluorescence, 18-24 h, cells fed with added oleic acid; cell number change: measured here: cell count max response; series mostly up to 46.1 µM; lipid storage change, negative = inhibition: at the top concentration;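 as to cell number change: cells counted by Cell Tracker Red CMTPX staining in the red channel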; as to lipid storage change, negative = inhibition: % is scaled to controls: 0 for no effect and ±100 for the full control effect
Outline: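 Laser-scanning cytometry quantifies lipid droplet accumulation (500–530 nm total intensity; droplet/cell object ratio) in oleic acid-fed (400 uM added) Drosophila S3 cells treated with a concentration series. 20 uM Triacsin C defined 100% inhibition.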
Potency is read from the fitted curve at half-maximal effect.

| SMILES | lipid storage change, negative = inhibition | cell number change | Potency | outcome |
| --- | --- | --- | --- | --- |
| O=C1CC(N2CCN(c3ccc(F)cc3)CC2)C(=O)N1c1ccc(F)cc1 (centres undefined) | 0.693% (inactive) | -10.9% |  |  |
| CC1(C)CC(NC(=S)Nc2ccc([N+](=O)[O-])cc2)CC(C)(C)N1 |  | 15.8% |  | inactive |
| OC(COc1ccc(C2C=CCC2)cc1)CN1CCCCC1 (centres undefined) |  | 1.19% | 0.731 µM (active) |  |
| CSc1nnc(C)c(=O)n1COC(=O)COc1ccc(F)cc1 | -4.54% (inactive) |  |  |  |
| Cc1[nH]n(-c2ccc([N+](=O)[O-])cc2)c(=O)c1C=NCC1CCCO1 (centres undefined) |  |  |  | inactive [at 9.22 µM] |
| Cc1ccc(NC(=O)CSc2ccccc2NC(=O)c2ccccc2Cl)cc1Cl | 8.64% (inactive) | 13.7% |  |  |
| NC(=O)C(c1ccc(Cl)cc1)c1ncc(C(F)(F)F)cc1Cl (centres undefined) | 20.1% (inactive) | 6.15% |  |  |
| Cc1ccc(CS(=O)(=O)c2ncc(Cl)c(C(=O)Nc3ccc(OC(F)F)cc3)n2)cc1 |  |  | 1.16 µM (active) |  |
| COC(=O)[C@@]12CCCCN1[C@H](c1ccc(-c3ccc(OC)cc3)cc1)[C@@H]1C(=O)N(C)C(=O)[C@@H]12 |  |  |  | inactive |
| CCC1CCCCN1CCCNC(=O)C1CCCN(c2nn3c(=O)cc(C)nc3s2)C1 (centres undefined) |  |  |  | inactive |
| O=C(O)Cc1sc(Nc2cccc3ccccc23)nc1-c1ccccc1 |  | 25.4% | 0.092 µM (active) |  |
| CCc1cc(=O)oc2cc(OCC(=O)NCCCN3CCCC3=O)c(Cl)cc12 |  | 11.6% | 16.4 µM (active) |  |
| CCCS(=O)(=O)N1CCCC(C(=O)NCCc2ccccc2)C1 (centres undefined) | 4.64% (inactive) | 1.16% |  |  |
| CCc1noc(C)c1C(=O)OCC(=O)c1ccccc1OC | -18.6% (inactive) | -12.4% |  |  |
| CCOc1ccc(NC(=O)CSc2nc(=O)n(Cc3cccnc3)c3c2CCC3)cc1 |  |  |  | inactive [at 0.0737 µM] |
| CCC(C)NC(=O)CSc1c2c(nc3ccccc13)CCCC2 (centres undefined) | -0.588% (inactive) | -7.84% |  |  |
| CCCCC(O)(CCCC)C(=O)NN(C(=O)OC)c1ccccc1 |  | 0.36% |  | inactive |
| Cc1cccc(CN2CCC(C(=O)Nc3cccc(-c4cccc(F)c4)c3)CC2)n1 | -11.7% (inactive) |  |  |  |
| C/C(=N/NS(=O)(=O)c1cccc([N+](=O)[O-])c1)c1c[nH]c2ccccc12 | 1.43% (inactive) |  |  |  |
| COc1ccc(CNS(=O)(=O)c2ccc(-n3cnnn3)c(C)c2)cc1 |  | -1.28% | 18.4 µM (active) |  |
| COc1ccc2[nH]cc(CCNC(=O)COc3cc(C)cc4oc(=O)cc(C)c34)c2c1 | -23.1% (inactive) | -0.087% |  |  |
| COc1ccc(NC(C)c2ccccc2)cc1 (centres undefined) |  | -5.31% |  | inactive |
| O=C(CSc1nnc(-c2cccnc2)n1CCN1CCCCC1)Nc1cccc(Cl)c1 | 0.818% (inactive) | 11.7% |  |  |
| COC(=O)c1cc(-c2ccccc2)c2c(=O)n(C)c(=O)n(C)c2n1 | 8.5% (inactive) | 0.987% |  |  |

| SMILES | lipid storage change, negative = inhibition | cell number change | Potency | outcome |
| --- | --- | --- | --- | --- |
| CCCCNC(=O)C1CCN(S(=O)(=O)c2cnc[nH]2)CC1 |  | -1.76% | 18.4 µM (active) |  |
| CN1CCN(NC(=O)Nc2ccc(F)cc2)CC1 |  | 17.8% |  | inactive |
| COc1ccc(CN(Cc2ccc(OC)cc2)S(=O)(=O)c2ccc(-n3cnnn3)c(C)c2)cc1 | -11.8% (inactive) | -0.43% |  |  |
| O=S(=O)(c1cccs1)N1CCC(Cc2ccccc2)CC1 |  | -12% |  | inactive |
| O=C(OCCCN=C1NS(=O)(=O)c2ccccc21)C1CC(=O)N(c2ccc(Cl)cc2)C1 (centres undefined) |  | -12.2% |  | inactive |
| CC(NC(=O)CCl)c1ccc(Cl)c(Cl)c1 (centres undefined) |  | -24.5% | 23.1 µM (active) |  |
| CCC1CN(C(=O)N2CCC(C(=O)NCCc3ccc(OC)cc3OC)CC2)c2ccccc2O1 (centres undefined) |  | 1.47% | 5.17 µM (active) |  |
| COc1cc(/C=N/n2c(-c3cc(C)[nH]n3)n[nH]c2=S)ccc1O | -10.3% (inactive) | 4.27% |  |  |
| COc1cc(CNc2ncn[nH]2)ccc1OCC(=O)NC(C)(C)C | 15.6% (inactive) | -0.636% |  |  |
| O=C(Nc1cccc(NC(=O)c2ccc(Br)o2)n1)c1ccc(Br)o1 | 17.3% (inactive) | -4.87% |  |  |
| Cc1nc2ccccn2c1C(=O)N/N=C/c1ccccc1 | -11.4% (inactive) | 9.24% |  |  |
| Cc1ccc(S(=O)(=O)N2CCN(C3CCN(Cc4ccccc4)CC3)CC2)cc1 |  | -12.2% |  | inactive |
| CCC(c1nnc(SCC(=O)Nc2ccc(N3CCOCC3)cc2)n1Cc1ccccc1)N(C)C (centres undefined) |  |  |  | inactive |
| O=C1c2cccc([N+](=O)[O-])c2C(=O)N1c1cccnc1 |  |  |  | inactive |
| CC1=N/C(=C/c2ccco2)C(=O)O1 | 0.0552% (inactive) | -0.878% |  |  |
| O=C(CCN1C(=O)/C(=C/c2ccccc2Cl)SC1=S)Nc1ccccn1 |  | -0.66% | 20.6 µM (active) |  |
| COc1ccccc1NC(=O)C1=C(C)Nc2nc(-c3ccccc3)nn2C1c1ccccn1 (centres undefined) |  |  |  | inactive |
| NNC(=O)CNC(=O)c1cccc(Br)c1 | 8.24% (inactive) |  |  |  |
| COc1cc(NC(=O)CNc2ccc(Cl)c(S(=O)(=O)N3CCOCC3)c2)cc(OC)c1 | -3.31% (inactive) | -14.4% |  |  |
| Cc1ccc(S(=O)(=O)c2cc3c(=O)n4cc(C)ccc4nc3n(CC3CCCO3)c2=N)cc1 (centres undefined) | 10.8% (inactive) | -5.73% |  |  |
| O=C(c1ccccc1)N1CCN(C2CCCCC2)CC1 | 2.03% (inactive) | 7.93% |  |  |
| Cc1cccc(NC(=S)NCC(c2cccnc2)N2CCOCC2)c1 (centres undefined) | 16.3% (inactive) | 16.1% |  |  |
| COc1ccc(OC)c2[nH]c(=O)c(CCNC(=O)c3ccc(S(=O)(=O)N4CCCC4)cc3)cc12 | -1.53% (inactive) | 1.32% |  |  |
| CCCCn1nnc(NC(=O)c2sc3cc(Cl)ccc3c2Cl)n1 | 14.6% (inactive) | -11.4% |  |  |
